Results from PubChem BioAssay (NCI).
The panel holds about 83,000 compounds, 20% with a hit somewhere; the sample as a whole holds those more often.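 Treatment: one concentration, 48 hours, 96-well format. Scoring: percent growth, with anything below 10 considered active.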 A number with no mark means an inactive call. Activity calls are given as the source filed them.

The molecules below were run on MDA-MB-468 breast (assay: NCI-60 one-dose screen, 48 h (100 = growth as untreated, 0 = no growth, -100 = all killed)). Details: 10 µM unless noted.

| SMILES | growth |
| --- | --- |
| O=C1c2cccc(NCCN=Cc3cc([N+](=O)[O-])ccc3O)c2C(=O)c2c(NCCN=Cc3cc([N+](=O)[O-])ccc3O)cccc21 | 43.4% |
| CN(C)CCC(=O)c1ccc(O)cc1 | 107% |
| C1=CC2=CC=C3C=CC=C4C(c5nc6c7ccccc7c7ccccc7c6[nH]5)=CC(=C1)C2C34 (stereo not given) | 21.9% |
| Clc1ccc2c(NCCNc3nc(N4CCCCC4)nc4ccccc34)ccnc2c1 | -31.7% (active) |
| Clc1ccc(Nc2ccnc(N3CCN(c4ccnc5cc(Cl)ccc45)CC3)n2)cc1 | 39.4% |
| O=C(O)c1cn(C2CC2)c2cc(N3CCN(C(=O)/C=C/c4ccc(Cl)cc4)CC3)c(F)cc2c1=O | 75.5% |
| N#Cc1c(Oc2ccc([N+](=O)[O-])cc2)nc2sc3cc(Cl)ccc3n2c1=N | -39.8% (active) |
| CCN1CCN(C(=O)[C@]23CC[C@@H](C)[C@H](C)[C@@H]2C2=CC[C@@H]4[C@@]5(C)C/C(=C/c6ccncc6)C(=O)C(C)(C)[C@@H]5CC[C@@]4(C)[C@]2(C)CC3)CC1 | -1.64% (active) |
| COc1ccc(Oc2ccc(C3CC(c4cc(OC)c(OC)c(OC)c4)=NN3C(C)=O)cc2)cc1 (stereo not given) | 4.96% (active) |
| OCCN1CCN(CC/C=C2/c3ccccc3Sc3ccc(C(F)(F)F)cc32)CC1 | 68.4% |
| Oc1ccc(C(c2ccc(O)cc2)C(Cl)(Cl)Cl)cc1 | 90% |
| CC(C)N(Cc1ccc(CN(C(=O)CCl)C(C)C)cc1)C(=O)CCl | 15.4% |
| Cc1cc(O)c(C2=NN(c3ccc(S(N)(=O)=O)cc3)C(c3ccccc3O)C2)cc1Cl (stereo not given) | 17.2% |
| Cn1nc(-c2ccccc2)c2c(-c3ccccc3)onc2c1=O | 15.1% |
| CS(=O)(=O)c1ccc(C(=O)N/N=C/c2ccccc2O)cc1 | 64.7% |
| CC(C)(C)OC(=O)Nc1ccc2c(c1)C(NC(=O)Nc1cccc(C#N)c1)CC(C)(C)O2 (stereo not given) | -5.73% (active) |
| S=c1[nH]nc(CSc2ncnc3c2c(-c2ccccc2)cn3-c2ccc(Cl)cc2)o1 | 108% |
| CNC(=O)c1c(NC(=O)c2ccc(C(C)(C)C)cc2)sc2c(CN(C)C)c(O)ccc12 | -60.5% (active) |
| COc1ccc2nc(-c3ccc(-c4noc(-c5cc(OC)c(OC)c(OC)c5)n4)cc3)[nH]c2c1 | 68.2% |
| COc1cc(CCC[P+](c2ccccc2)(c2ccccc2)c2ccccc2)c(OC)c2c1OCO2 | -25.3% (active) |
| CCN(C(C)=O)c1ccc([N+](=O)[O-])cc1 | 103% |
| COc1cc(NCCC2CCCCN2)c2ncccc2c1OC (stereo not given) | 73.8% |
| C=Cc1cc[n+](CCCCCCCCCCCC)cc1 | 102% |
| N#CC1=C(c2ccccc2)Nc2c(c(-c3ccc(Cl)cc3)nn2-c2ccccc2)C12C(=O)Nc1ccc(Cl)cc12 (stereo not given) | 70% |
| Clc1ccc(Nc2nnc(COc3ccccc3)c3ccccc23)cc1 | -16.9% (active) |
